Values without a mark were called inactive.
Key:
Experiment in all cases: log2 ratio of Biotin-Ahx-Ub-VS probe labelling (fragment/DMSO); higher = less target engagement (more negative = stronger competition), active = hit call of the paper (q ≤ 0.05, log2 ratio ≤ -1)
Conditions in all cases: compound concentration: 200 uM; treatment time: 3 h
ALG13 = target: T1, ALG13 (UniProt Q9NP73)
T1 sequence (whole entry): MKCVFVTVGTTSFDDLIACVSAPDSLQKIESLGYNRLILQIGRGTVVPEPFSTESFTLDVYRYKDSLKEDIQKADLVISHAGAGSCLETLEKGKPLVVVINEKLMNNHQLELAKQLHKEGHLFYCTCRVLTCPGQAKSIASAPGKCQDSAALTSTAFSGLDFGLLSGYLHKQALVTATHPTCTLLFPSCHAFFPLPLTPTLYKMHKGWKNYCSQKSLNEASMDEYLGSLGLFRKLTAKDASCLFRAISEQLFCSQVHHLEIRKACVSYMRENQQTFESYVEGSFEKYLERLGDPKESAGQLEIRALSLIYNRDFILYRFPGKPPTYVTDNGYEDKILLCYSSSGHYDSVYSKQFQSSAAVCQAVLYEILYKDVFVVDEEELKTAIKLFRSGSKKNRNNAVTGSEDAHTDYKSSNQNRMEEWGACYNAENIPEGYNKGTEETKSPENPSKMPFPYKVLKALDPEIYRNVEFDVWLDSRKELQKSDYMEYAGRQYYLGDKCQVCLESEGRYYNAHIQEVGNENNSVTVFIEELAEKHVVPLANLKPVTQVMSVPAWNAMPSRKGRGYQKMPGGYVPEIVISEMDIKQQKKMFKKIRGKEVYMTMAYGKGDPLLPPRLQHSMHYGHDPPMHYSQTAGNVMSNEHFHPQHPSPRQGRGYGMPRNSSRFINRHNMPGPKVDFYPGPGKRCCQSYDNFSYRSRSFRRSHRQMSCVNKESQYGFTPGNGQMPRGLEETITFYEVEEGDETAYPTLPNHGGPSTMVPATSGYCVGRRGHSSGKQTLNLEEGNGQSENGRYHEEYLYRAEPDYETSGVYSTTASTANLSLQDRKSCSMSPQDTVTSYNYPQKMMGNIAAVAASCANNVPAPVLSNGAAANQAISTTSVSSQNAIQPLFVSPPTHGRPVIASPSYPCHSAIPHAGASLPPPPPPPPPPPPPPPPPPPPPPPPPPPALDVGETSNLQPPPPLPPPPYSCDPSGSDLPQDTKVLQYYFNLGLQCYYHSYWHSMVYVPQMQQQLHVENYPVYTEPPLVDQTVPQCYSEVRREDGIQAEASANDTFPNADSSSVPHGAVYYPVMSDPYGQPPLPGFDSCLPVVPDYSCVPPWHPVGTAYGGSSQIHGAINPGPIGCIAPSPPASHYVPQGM
Outline: (§1)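 HEK293T lysate (495 µg per sample, in Tris/CHAPS/IGEPAL buffer with protease inhibitors) was exposed in triplicate for 3 h to fragment at 200 µM or to vehicle, then to Biotin-Ahx-Ub-VS at 0.5 µM final for 1 h. Labelled DUBs were enriched on NeutrAvidin, digested with LysC and trypsin, and analysed by diaPASEF LC-MS/MS. Spectronaut label-free quantities were normalised to the global median, and values are average log2 ratios of fragment over vehicle from an unpaired t-test. Only proteins with ≥2 unique peptides were used.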

ATXN3 = ATXN3 (UniProt P54252)
Chain of ATXN3 (P54252 whole entry): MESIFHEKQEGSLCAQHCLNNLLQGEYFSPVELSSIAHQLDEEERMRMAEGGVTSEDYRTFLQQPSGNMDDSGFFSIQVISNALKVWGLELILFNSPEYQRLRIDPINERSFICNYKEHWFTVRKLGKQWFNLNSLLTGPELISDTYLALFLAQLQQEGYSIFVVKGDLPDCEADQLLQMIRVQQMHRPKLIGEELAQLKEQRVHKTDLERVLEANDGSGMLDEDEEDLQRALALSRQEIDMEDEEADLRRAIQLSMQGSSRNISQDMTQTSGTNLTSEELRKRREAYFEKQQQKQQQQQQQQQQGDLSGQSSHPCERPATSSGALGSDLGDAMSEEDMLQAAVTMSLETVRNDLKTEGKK
Outline: as §1

BAP1 = target: T2, BAP1 (UniProt Q92560)
T2 sequence (whole entry): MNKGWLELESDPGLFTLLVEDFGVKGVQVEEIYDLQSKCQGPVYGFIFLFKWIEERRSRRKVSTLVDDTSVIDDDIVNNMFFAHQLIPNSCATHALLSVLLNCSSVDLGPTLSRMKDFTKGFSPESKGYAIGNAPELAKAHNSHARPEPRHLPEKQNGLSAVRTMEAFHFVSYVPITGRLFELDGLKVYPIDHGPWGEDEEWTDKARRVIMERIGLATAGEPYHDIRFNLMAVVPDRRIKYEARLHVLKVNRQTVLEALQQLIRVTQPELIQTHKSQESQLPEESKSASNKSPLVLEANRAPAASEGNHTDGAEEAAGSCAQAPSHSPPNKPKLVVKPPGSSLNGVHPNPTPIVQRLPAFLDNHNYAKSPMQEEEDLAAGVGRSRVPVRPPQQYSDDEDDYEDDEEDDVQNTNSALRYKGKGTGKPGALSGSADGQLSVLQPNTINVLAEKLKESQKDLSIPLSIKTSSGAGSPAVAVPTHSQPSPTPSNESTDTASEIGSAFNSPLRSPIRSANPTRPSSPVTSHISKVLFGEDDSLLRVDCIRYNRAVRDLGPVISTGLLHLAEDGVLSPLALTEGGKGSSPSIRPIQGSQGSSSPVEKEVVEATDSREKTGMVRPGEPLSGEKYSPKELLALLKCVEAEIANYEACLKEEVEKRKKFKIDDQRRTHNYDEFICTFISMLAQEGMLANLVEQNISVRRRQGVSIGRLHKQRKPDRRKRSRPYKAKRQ
Outline: as §1

EIF3F = EIF3F (UniProt O00303)
Chain of EIF3F (O00303 whole entry): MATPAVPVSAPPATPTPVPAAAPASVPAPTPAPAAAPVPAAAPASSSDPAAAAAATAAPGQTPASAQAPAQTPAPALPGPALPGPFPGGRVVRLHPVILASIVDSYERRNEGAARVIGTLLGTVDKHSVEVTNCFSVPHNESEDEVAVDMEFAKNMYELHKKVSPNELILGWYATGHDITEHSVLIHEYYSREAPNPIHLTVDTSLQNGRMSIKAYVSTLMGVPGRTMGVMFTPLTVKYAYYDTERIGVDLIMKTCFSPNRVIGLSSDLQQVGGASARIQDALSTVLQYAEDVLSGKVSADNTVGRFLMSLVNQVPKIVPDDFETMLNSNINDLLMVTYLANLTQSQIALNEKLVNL
Outline: as §1

EIF3H = EIF3H (UniProt O15372)
Chain of EIF3H (O15372 whole entry): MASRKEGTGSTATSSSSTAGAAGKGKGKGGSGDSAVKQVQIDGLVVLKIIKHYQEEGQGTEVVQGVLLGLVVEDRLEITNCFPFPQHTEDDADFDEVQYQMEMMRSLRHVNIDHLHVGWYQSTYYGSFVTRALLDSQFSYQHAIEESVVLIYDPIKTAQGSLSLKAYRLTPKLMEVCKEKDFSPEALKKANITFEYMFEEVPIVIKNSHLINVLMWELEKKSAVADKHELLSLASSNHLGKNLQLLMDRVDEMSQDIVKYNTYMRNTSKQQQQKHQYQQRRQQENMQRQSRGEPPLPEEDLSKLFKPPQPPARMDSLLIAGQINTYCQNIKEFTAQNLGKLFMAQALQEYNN
Outline: as §1

FAM105A = target: T3, FAM105A (UniProt Q9NUU6)
T3 sequence (whole entry): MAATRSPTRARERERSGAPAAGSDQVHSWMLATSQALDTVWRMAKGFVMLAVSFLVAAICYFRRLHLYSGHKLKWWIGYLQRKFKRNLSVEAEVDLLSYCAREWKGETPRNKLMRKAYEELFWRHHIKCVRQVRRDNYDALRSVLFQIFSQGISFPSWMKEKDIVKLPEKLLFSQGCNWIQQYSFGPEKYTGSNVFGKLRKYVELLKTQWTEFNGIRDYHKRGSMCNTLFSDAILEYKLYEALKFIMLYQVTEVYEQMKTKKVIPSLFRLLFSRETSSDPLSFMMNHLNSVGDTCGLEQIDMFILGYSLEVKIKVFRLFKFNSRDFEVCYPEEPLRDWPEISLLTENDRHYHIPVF
Outline: as §1

OTUB1 = OTUB1 (UniProt Q96FW1)
Chain of OTUB1 (Q96FW1 whole entry): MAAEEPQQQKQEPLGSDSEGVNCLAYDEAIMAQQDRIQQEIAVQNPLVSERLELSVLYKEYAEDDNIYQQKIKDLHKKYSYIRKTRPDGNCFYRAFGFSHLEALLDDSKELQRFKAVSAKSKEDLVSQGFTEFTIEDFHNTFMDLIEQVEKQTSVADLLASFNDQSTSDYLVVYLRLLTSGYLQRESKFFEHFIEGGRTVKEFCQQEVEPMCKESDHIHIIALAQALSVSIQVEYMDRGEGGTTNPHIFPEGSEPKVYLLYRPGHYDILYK
Outline: as §1

OTUD4 = target: T4, OTUD4 (UniProt Q01804)
T4 sequence (whole entry): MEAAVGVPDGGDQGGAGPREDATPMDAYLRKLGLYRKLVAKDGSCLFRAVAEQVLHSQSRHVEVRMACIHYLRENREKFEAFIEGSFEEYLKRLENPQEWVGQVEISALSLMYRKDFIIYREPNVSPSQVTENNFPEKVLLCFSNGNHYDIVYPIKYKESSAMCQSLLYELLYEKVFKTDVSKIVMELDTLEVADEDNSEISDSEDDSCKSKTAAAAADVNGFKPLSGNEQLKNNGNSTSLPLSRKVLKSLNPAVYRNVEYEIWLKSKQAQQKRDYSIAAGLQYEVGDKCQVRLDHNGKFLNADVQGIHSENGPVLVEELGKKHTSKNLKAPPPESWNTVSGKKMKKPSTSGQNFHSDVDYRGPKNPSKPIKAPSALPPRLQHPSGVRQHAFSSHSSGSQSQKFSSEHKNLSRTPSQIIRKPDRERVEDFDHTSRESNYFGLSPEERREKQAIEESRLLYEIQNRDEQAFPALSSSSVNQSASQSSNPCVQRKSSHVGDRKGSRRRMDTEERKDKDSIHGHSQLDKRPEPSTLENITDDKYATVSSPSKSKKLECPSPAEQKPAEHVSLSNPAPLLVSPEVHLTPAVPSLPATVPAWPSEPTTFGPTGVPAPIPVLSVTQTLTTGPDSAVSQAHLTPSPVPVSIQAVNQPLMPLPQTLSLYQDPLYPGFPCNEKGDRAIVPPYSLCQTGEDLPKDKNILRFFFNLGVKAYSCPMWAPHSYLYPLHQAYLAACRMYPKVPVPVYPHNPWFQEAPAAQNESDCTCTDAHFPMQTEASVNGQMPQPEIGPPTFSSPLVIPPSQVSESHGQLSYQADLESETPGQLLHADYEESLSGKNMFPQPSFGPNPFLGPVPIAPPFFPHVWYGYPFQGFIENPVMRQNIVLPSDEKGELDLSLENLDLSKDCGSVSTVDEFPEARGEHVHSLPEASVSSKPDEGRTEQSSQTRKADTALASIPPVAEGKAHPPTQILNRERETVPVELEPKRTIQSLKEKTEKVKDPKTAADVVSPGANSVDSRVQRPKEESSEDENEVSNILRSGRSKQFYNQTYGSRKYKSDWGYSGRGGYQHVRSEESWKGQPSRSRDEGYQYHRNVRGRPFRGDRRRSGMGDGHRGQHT
Outline: as §1

OTUD5 = target: T5, OTUD5 (UniProt Q96G74)
T5 sequence (whole entry): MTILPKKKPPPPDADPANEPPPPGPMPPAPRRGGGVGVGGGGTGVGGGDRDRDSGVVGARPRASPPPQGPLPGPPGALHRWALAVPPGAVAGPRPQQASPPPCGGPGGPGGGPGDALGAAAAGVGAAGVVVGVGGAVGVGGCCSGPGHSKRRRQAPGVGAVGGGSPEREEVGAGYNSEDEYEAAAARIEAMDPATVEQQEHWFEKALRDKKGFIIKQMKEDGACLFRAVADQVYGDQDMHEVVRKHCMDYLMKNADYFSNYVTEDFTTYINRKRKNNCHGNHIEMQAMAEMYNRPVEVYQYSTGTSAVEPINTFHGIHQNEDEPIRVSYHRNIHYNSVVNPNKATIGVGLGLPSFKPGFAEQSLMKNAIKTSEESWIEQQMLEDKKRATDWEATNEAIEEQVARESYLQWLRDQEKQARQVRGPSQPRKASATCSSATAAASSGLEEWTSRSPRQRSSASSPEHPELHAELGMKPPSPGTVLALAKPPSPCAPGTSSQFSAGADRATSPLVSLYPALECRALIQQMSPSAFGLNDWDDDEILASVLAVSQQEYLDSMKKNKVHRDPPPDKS
Outline: as §1

Cc1nc(CC2CCN(C(=O)CCl)CC2)no1 was tested, and the “log2 ratio of Biotin-Ahx-Ub-VS probe labelling” value (shortened to “log2 ratio”) (ALG13) was -0.358, the “log2 ratio” value (ATXN3) was -1.02 (active) and the “log2 ratio” value (BAP1) was -1.08. For the same molecule, the “log2 ratio” value (EIF3F) was -0.302, the “log2 ratio” value (EIF3H) was -0.111 and the “log2 ratio” value (FAM105A) was -0.155. The “log2 ratio” value (OTUB1) was -0.686, the “log2 ratio” value (OTUD4) was -0.753 and the “log2 ratio” value (OTUD5) was -0.888.

Source: the supplement of paper PMC11732987, “Enantioselective OTUD7B fragment discovery through chemoproteomics screening and high-throughput optimisation” (Communications Chemistry, 2025)
